Measured values taken from PubChem BioAssay (EPA / NIEHS).
Activity calls are given as the source filed them. How the source made its calls: active means hit-call score of the fitted dose curve at least 0.9, where 1 is the maximum; inactive means score below 0.9.

What was measured:
[1] = BSK_3C_SRB: Viability Assessment in the BioMAP Diversity Plus: 3C Assay (AID 2283023); conditions: primary human endothelial cells (HUVEC);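 further: fitted both ways against DMSO so a hit may be signal rise or drop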
How it was run: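 Absorbance at 560 nm of sulforhodamine B-stained (0.1%) total protein served as a cytotoxicity readout in human umbilical vein endothelial cells, 24 h after chemical treatment. Signal was fitted bidirectionally relative to DMSO.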

[2] = read-out: Matrix Metallopeptidase 1 (MMP1), MMP1 (gene 4312); assay: BSK_BE3C_MMP1: BioMAP Diversity Plus: BE3C Assay for Matrix Metallopeptidase 1 (MMP1) Biomarker Activity (AID 2283024); conditions: primary human bronchial epithelial cells; actives raise or lower the signal
How it was run: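 Human bronchial epithelial cells (BE3C system) exposed to compound for 24 h; MMP1 then quantified by ELISA. Activity was fitted in both directions relative to DMSO.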

[3] = BSK_3C_Vis: BioMAP Diversity Plus: 3C Assay for Morphology Visualization (AID 2283025); conditions: primary human endothelial cells (HUVEC);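 further: fitted both ways so gain or loss versus DMSO counts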;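 on AC50: light microscopy image of cell morphology used as background control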
How it was run: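 Chemicals were added to primary human umbilical vein endothelium, cells were incubated 24 h, and morphology was then visualized by light microscopy. Gain or loss of signal was fitted bidirectionally relative to DMSO.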

[4] = read-out: Pselectin, SELP (gene 6403); assay: BSK_4H_Pselectin: BioMAP Diversity Plus: 4H Assay for Pselectin Biomarker Activity (AID 2283026); conditions: primary human endothelial cells (HUVEC); actives raise or lower the signal
How it was run: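 ELISA read-out of P-selectin on human umbilical vein endothelium after 24 h of dosing. Values derive from bidirectional fitting relative to DMSO. Parallel SRB protein staining flagged overt cytotoxicity.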

[5] = BSK_4H_SRB: Viability Assessment in the BioMAP Diversity Plus: 4H Assay (AID 2283027); conditions: primary human endothelial cells (HUVEC);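 further: cells exposed to compound for 24 h before staining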;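 on AC50: curves fitted both ways versus DMSO so AC50 may be loss or gain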
How it was run: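 Absorbance at 560 nm of SRB-stained total protein served as the viability read-out in confluent primary human umbilical vein endothelium 24 h after chemical treatment. Curves were fitted bidirectionally against DMSO as negative control.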

[6] = BSK_BE3C_SRB: Viability Assessment in the BioMAP Diversity Plus: BE3C Assay (AID 2283028); conditions: primary human bronchial epithelial cells
How it was run: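 Cells (human bronchial epithelial, primary) are treated with chemicals, and after 24 h the parallel cultures are fixed in 10% TCA. These are then stained with 0.1% SRB and read at 560 nm. Gain or loss of signal is fitted relative to DMSO.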

[7] = read-out: Thrombomodulin, THBD (gene 7056); assay: BSK_3C_Thrombomodulin: BioMAP Diversity Plus: 3C Assay for Thrombomodulin Biomarker Activity (AID 2283029); conditions: primary human endothelial cells (HUVEC); actives raise or lower the signal
How it was run: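 Read-out is ELISA of thrombomodulin on human umbilical vein endothelium 24 h after chemical dosing. Gain or loss of signal is scored relative to DMSO. Overt cytotoxicity is checked in parallel cultures by sulforhodamine B staining.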

[8] = read-out: Urokinase-type plasminogen activator receptor (uPAR), PLAUR (gene 5329); assay: BSK_4H_uPAR: BioMAP Diversity Plus: 4H Assay for Urokinase-type plasminogen activator receptor (uPAR) Biomarker Activity (AID 2283030); conditions: primary human endothelial cells (HUVEC); actives raise or lower the signal
How it was run: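 Cell-surface uPAR ELISA signal, measured 24 h after dosing human umbilical vein endothelial cells, was analyzed with bidirectional fitting relative to DMSO. Parallel SRB staining of total protein tracked overt cytotoxicity.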

[9] = read-out: Vascular endothelial growth factor receptor 2 (Homo sapiens) (UniProt P35968); assay: BSK_4H_VEGFRII: BioMAP Diversity Plus: 4H Assay for Vascular endothelial growth factor receptor 2 (VEGFR2) Biomarker Activity (AID 2283031); conditions: primary human endothelial cells (HUVEC); actives raise or lower the signal
How it was run: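 ELISA read-out of VEGFRII in primary human umbilical vein endothelium, taken 24 h after chemical treatment. Responses are expressed relative to DMSO, with bidirectional fitting.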

[10] = read-out: Human Leukocyte Antigen - DR isotype (HLADR), HLA-DRA (gene 3122); assay: BSK_BE3C_HLADR: BioMAP Diversity Plus: BE3C Assay for Human Leukocyte Antigen - DR isotype (HLADR) Biomarker Activity (AID 2283032); conditions: primary human bronchial epithelial cells; actives raise or lower the signal
How it was run: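 ELISA read-out of HLA-DR on human lung bronchial epithelial primary cells, measured 24 h post-dosing. Both increases and decreases were scored relative to DMSO vehicle.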

[11] = read-out: Vascular cell adhesion molecule 1 (VCAM1), VCAM1 (gene 7412); assay: BSK_4H_VCAM1: BioMAP Diversity Plus: 4H Assay for Vascular cell adhesion molecule 1 (VCAM1) Biomarker Activity (AID 2283033); conditions: primary human endothelial cells (HUVEC); actives raise or lower the signal
How it was run: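 ELISA read-out of VCAM-1 on human umbilical vein endothelium 24 hours after chemical dosing; gain or loss of signal was fitted relative to DMSO, with sulforhodamine B staining of parallel cultures flagging overt cytotoxicity.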

[12] = read-out: Interferon-gamma inducible Protein 10 (IP10), CXCL10 (gene 3627); assay: BSK_BE3C_IP10: BioMAP Diversity Plus: BE3C Assay for Interferon-gamma inducible Protein 10 (IP10) Biomarker Activity (AID 2283034); conditions: primary human bronchial epithelial cells; actives raise or lower the signal
How it was run: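 Chemical is dosed onto human lung bronchial epithelial primary cells, cultures are incubated 24 h, and IP-10 is then quantified by ELISA. Gain or loss of signal is fitted in both directions relative to DMSO.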

[13] = read-out: Monokine induced gamma interferon (MIG), CXCL9 (gene 4283); assay: BSK_BE3C_MIG: BioMAP Diversity Plus: BE3C Assay for Monokine induced gamma interferon (MIG) Biomarker Activity (AID 2283035); conditions: primary human bronchial epithelial cells; actives raise or lower the signal;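 further: MIG protein measured by ELISA in BE3C cultures after 24 h of dosing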
How it was run: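 MIG level was determined by ELISA after 24 h chemical treatment of primary human bronchial epithelial cells. Values were fitted bidirectionally with DMSO as the negative control and activity baseline.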

[14] = read-out: Transforming growth factor beta 1 (TGFb1), TGFB1 (gene 7040); assay: BSK_BE3C_TGFb1: BioMAP Diversity Plus: BE3C Assay for Transforming growth factor beta 1 (TGFb1) Biomarker Activity (AID 2283036;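 further: TGF-b1 protein level measured by ELISA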); conditions: primary human bronchial epithelial cells; actives raise or lower the signal
How it was run: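 Primary human lung bronchial epithelial cells; compound exposure 24 h; TGF-b1 by ELISA; bidirectional fit, DMSO baseline. Parallel SRB total-protein staining for cytotoxicity.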

[15] = read-out: Plasminogen activator inhibitor-1 (PAI1), SERPINE1 (gene 5054); assay: BSK_BE3C_PAI1: BioMAP Diversity Plus: BE3C Assay for Plasminogen activator inhibitor-1 (PAI1) Biomarker Activity (AID 2283037); conditions: primary human bronchial epithelial cells; actives raise or lower the signal
How it was run: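 Primary human lung bronchial epithelial cells; chemical dosing; 24 h; PAI-1 measured by ELISA; bidirectional fit referenced to DMSO as negative control.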

[16] = read-out: urokinase plasminogen activator (uPA), PLAU (gene 5328); assay: BSK_BE3C_uPA: BioMAP Diversity Plus: BE3C Assay for urokinase plasminogen activator (uPA) Biomarker Activity (AID 2283038); conditions: primary human bronchial epithelial cells; actives raise or lower the signal;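 further: uPA protein level quantified by ELISA in cell cultures; uPA read one day after compound addition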
How it was run: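 Bronchial epithelial cells (human, primary); chemical 24 h; uPA by ELISA; bidirectional fit vs DMSO. SRB (0.1%, after 10% TCA fixation, 560 nm) in parallel cultures for cytotoxicity.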

[17] = read-out: Urokinase-type plasminogen activator receptor (uPAR), PLAUR (gene 5329); assay: BSK_BE3C_uPAR: BioMAP Diversity Plus: BE3C Assay for Urokinase-type plasminogen activator receptor (uPAR) Biomarker Activity (AID 2283039); conditions: primary human bronchial epithelial cells; actives raise or lower the signal;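 further: cells exposed to compound for one day before measurement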
How it was run: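 Human bronchial epithelial primary cells; chemical exposure 24 h; uPAR by ELISA; bidirectional fit vs DMSO control.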

[18] = read-out: Interleukin-6 (IL6), IL6 (gene 3569); assay: BSK_CASM3C_IL6: BioMAP Diversity Plus: CASM3C Assay for Interleukin-6 (IL6) Biomarker Activity for (AID 2283040); conditions: primary human coronary artery smooth muscle cells; actives raise or lower the signal
[19] = read-out: Tissue plasminogen activator (tPA), PLAT (gene 5327); assay: BSK_BE3C_tPA: BioMAP Diversity Plus: BE3C Assay for Tissue plasminogen activator (tPA) Biomarker Activity (AID 2283041); conditions: primary human bronchial epithelial cells; actives raise or lower the signal;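 further: tPA level quantified by ELISA one day after compound addition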
How it was run: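 Primary human lung bronchial epithelial cultures receive test chemical; after 24 h, tPA is quantified by ELISA, and gain or loss of signal is fitted bidirectionally relative to DMSO baseline.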

[20] = read-out: Interleukin-8 (IL8), CXCL8 (gene 3576); assay: BSK_CASM3C_IL8: BioMAP Diversity Plus: CASM3C Assay for Interleukin-8 (IL8) Biomarker Activity (AID 2283042); conditions: primary human coronary artery smooth muscle cells; actives raise or lower the signal;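 further: IL-8 protein level quantified by ELISA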

Measured: AC50

Cn1c(=O)c2c(ncn2C)n(C)c1=O
inactive: [1] | [2] | [3] | [4] | [5] | [6] | [7] | [8] | [9] | [10] | [11] | [12] | [13] | [14] | [15] | [16] | [17] | [18] | [19] | [20]

Oc1ccc2c(c1)-c1ccccc1C2
active: [1] 19.6 µM | [3] 39 µM | [5] 10.2 µM
inactive: [2] | [4] | [6] | [7] | [8] | [9] | [10] | [11] | [12] | [13] | [14] | [15] | [16] | [17] | [18] | [19] | [20]

CCOCCOCCOCCO
inactive: [1] | [2] | [3] | [4] | [5] | [6] | [7] | [9] | [10] | [11] | [12] | [13] | [14] | [15] | [16] | [17] | [18] | [19] | [20]

CC(=O)OC[C@H]1O[C@@](COC(C)=O)(O[C@H]2O[C@H](COC(C)=O)[C@@H](OC(C)=O)[C@H](OC(C)=O)[C@H]2OC(C)=O)[C@@H](OC(C)=O)[C@@H]1OC(C)=O
inactive: [1] | [2] | [3] | [4] | [5] | [6] | [7] | [8] | [9] | [10] | [11] | [12] | [13] | [14] | [15] | [16] | [18] | [19] | [20]

Clc1nc(Cl)c(Cl)c(Cl)c1Cl
inactive: [1] | [2] | [5] | [6] | [7] | [8] | [9] | [12] | [13] | [14] | [15] | [16] | [17] | [18] | [19] | [20]
active: [3] 37.5 µM | [4] 30.2 µM | [10] 26.4 µM | [11] 20 µM
